# According to PubChem BioAssay AID1159580 (chemical genetic matrix, 2015):
# Out of some 5,500 compounds screened, about 2,000 (36%) were called active. Roughly 18% stayed inconclusive and do not appear here. The list shows a part of the results. Unmarked numbers belong to inactive results. No stated cut-off is given here; in the data, active means normalized growth mostly below about 0.91 (no sharp cut-off); inconclusive means no clear call, values can overlap the other calls; inactive means mostly above about 0.92.
# Assay: chemical genetic growth profiling, strain panel (AID 1159580);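 further: tested at 20 µM; growth read once vehicle control cultures reached saturation at 30 °C; 1 = growth at the plate median or of vehicle wells; lower values mean less growth of the strain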
# Settings: S. cerevisiae deletion strains, growth OD
structure (smiles),measurement,setting,value
CO/N=C(\C(=O)NC1C(=O)N2C(C(=O)O)=C(COC(N)=O)CSC12)c1ccco1 (stereo unspecified),normalized growth,"locus YJR066W, strain TOR1, hits give low values",0.972
same,normalized growth,"locus YKL009W, strain mrt4, hits give low values",0.311 (active)
same,normalized growth,"locus YKL068W, hits give low values",0.575 (active)
same,normalized growth,"locus YKL085W, strain MDH1 (second series), hits give low values",0.0978 (active)
same,normalized growth,"locus YKL085W, strain MDH1, hits give low values",0.0978 (active)
same,normalized growth,"locus YKL160W, strain elf1, hits give low values",0.961
same,normalized growth,"locus YKL190W, strain CNB1, hits give low values",0.0476 (active)
same,normalized growth,"locus YKR001C, strain vps1, hits give low values",0.0619 (active)
same,normalized growth,"locus YKR026C, strain gcn3, hits give low values",0.98
same,normalized growth,"locus YKR091W, strain srl3, hits give low values",0.98
same,normalized growth,"locus YLL001W, strain dnm1, hits give low values",0.944
same,normalized growth,"locus YLL026W, hits give low values",0.991
same,normalized growth,"locus YLL041C, strain sdh2, hits give low values",0.971
same,normalized growth,"locus YLR027C, strain aat2, hits give low values",0.981
same,normalized growth,"locus YLR039C, strain RIC1, hits give low values",0.0948 (active)
same,normalized growth,"locus YLR058C, strain SHM2, hits give low values",0.0436 (active)
same,normalized growth,"locus YLR102C, strain apc9, hits give low values",0.0609 (active)
same,normalized growth,"locus YLR113W, strain HOG1, hits give low values",1.07
same,normalized growth,"locus YLR221C, strain rsa3, hits give low values",0.956
same,normalized growth,"locus YLR258W, strain gsy2, hits give low values",0.975
same,normalized growth,"locus YLR262C, strain YPT6 (second series), hits give low values",0.967
same,normalized growth,"locus YLR262C, strain YPT6, hits give low values",0.107 (active)
same,normalized growth,"locus YLR268W, strain sec22, hits give low values",0.0592 (active)
same,normalized growth,"locus YLR320W, strain mms22, hits give low values",0.93
same,normalized growth,"locus YLR330W, strain CHS5, hits give low values",0.053 (active)
same,normalized growth,"locus YLR342W, strain FKS1 (second series), hits give low values",0.0595 (active)
same,normalized growth,"locus YLR342W, strain FKS1, hits give low values",0.972
same,normalized growth,"locus YLR357W, strain rsc2, hits give low values",0.963
same,normalized growth,"locus YLR370C, strain arc18, hits give low values",0.963
same,normalized growth,"locus YLR371W, strain rom2, hits give low values",0.0612 (active)
same,normalized growth,"locus YLR384C, strain iki3, hits give low values",0.968
same,normalized growth,"locus YLR418C, strain cdc73, hits give low values",0.096 (active)
same,normalized growth,"locus YML016C, strain PPZ1, hits give low values",0.0484 (active)
same,normalized growth,"locus YML032C, strain rad52, hits give low values",0.0647 (active)
same,normalized growth,"locus YML120C, strain ndi1, hits give low values",0.965
same,normalized growth,"locus YML124C, strain tub3, hits give low values",0.0613 (active)
same,normalized growth,"locus YMR058W, strain fet3, hits give low values",0.968
same,normalized growth,"locus YMR078C, strain ctf18, hits give low values",0.0716 (active)
same,normalized growth,"locus YMR125W, strain sto1, hits give low values",0.979
same,normalized growth,"locus YMR129W, hits give low values",0.983
same,normalized growth,"locus YMR205C, strain PFK2, hits give low values",0.949
same,normalized growth,"locus YMR223W, strain ubp8, hits give low values",0.0609 (active)
same,normalized growth,"locus YMR231W, strain pep5, hits give low values",0.968
same,normalized growth,"locus YMR263W, strain SAP30, hits give low values",0.0627 (active)
same,normalized growth,"locus YMR307W, strain GAS1, hits give low values",0.13 (active)
same,normalized growth,"locus YNL067W, strain RPL9B, hits give low values",0.0518 (active)
same,normalized growth,"locus YNL071W, strain lat1, hits give low values",0.974
same,normalized growth,"locus YNL183C, strain NPR1, hits give low values",0.966
same,normalized growth,"locus YNL209W, strain ssb2, hits give low values",0.985
same,normalized growth,"locus YNL233W, strain BNI4, hits give low values",0.061 (active)
same,normalized growth,"locus YNL248C, strain rpa49, hits give low values",0.966
same,normalized growth,"locus YNL250W, strain rad50, hits give low values",0.297 (active)
same,normalized growth,"locus YNL271C, strain bni1, hits give low values",0.224 (active)
same,normalized growth,"locus YNL298W, strain CLA4, hits give low values",0.235 (active)
same,normalized growth,"locus YNL307C, strain MCK1, hits give low values",0.0668 (active)
same,normalized growth,"locus YNL322C, strain KRE1 (second series), hits give low values",0.969
same,normalized growth,"locus YNL322C, strain KRE1, hits give low values",0.0494 (active)
same,normalized growth,"locus YNR049C, strain mso1, hits give low values",0.978
same,normalized growth,"locus YNR052C, strain pop2, hits give low values",0.0644 (active)
same,normalized growth,"locus YOL012C, strain htz1",0.173 (active)
same,normalized growth,"locus YOL147C, strain pex11, hits give low values",0.0578 (active)
same,normalized growth,"locus YOR001W, strain rrp6, hits give low values",0.984
same,normalized growth,"locus YOR061W, strain CKA2, hits give low values",0.0318 (active)
same,normalized growth,"locus YOR069W, strain VPS5, hits give low values",0.0536 (active)
same,normalized growth,"locus YOR070C, strain gyp1, hits give low values",0.988
same,normalized growth,"locus YOR080W, strain dia2, hits give low values",0.986
same,normalized growth,"locus YOR083W, strain WHI5, hits give low values",0.953
same,normalized growth,"locus YOR106W, strain vam3, hits give low values",0.951
same,normalized growth,"locus YOR136W, strain idh2, hits give low values",0.067 (active)
same,normalized growth,"locus YOR144C, strain elg1, hits give low values",0.0595 (active)
same,normalized growth,"locus YOR184W, strain ser1, hits give low values",0.062 (active)
same,normalized growth,"locus YOR231W, strain MKK1, hits give low values",1.06
same,normalized growth,"locus YOR265W, strain rbl2, hits give low values",0.991
same,normalized growth,"locus YOR270C, strain vph1, hits give low values",0.96
same,normalized growth,"locus YOR290C, strain snf2, hits give low values",0.958
same,normalized growth,"locus YOR316C, strain cot1, hits give low values",0.0579 (active)
same,normalized growth,"locus YPL051W, strain arl3, hits give low values",0.97
same,normalized growth,"locus YPL078C, strain atp4, hits give low values",0.957
same,normalized growth,"locus YPL106C, strain sse1, hits give low values",0.941
same,normalized growth,"locus YPL240C, strain hsp82, hits give low values",0.982
same,normalized growth,"locus YPL256C, strain CLN2, hits give low values",1.07
same,normalized growth,"locus YPR119W, strain clb2, hits give low values",0.0597 (active)
same,normalized growth,"locus YPR141C, strain kar3, hits give low values",0.56 (active)
same,normalized growth,"locus YPR163C, strain tif3, hits give low values",0.0674 (active)
same,normalized growth,"locus YPR167C, strain met16, hits give low values",0.0656 (active)
same,normalized growth,"strain wtn01, hits give low values",0.0569 (active)
